Measured values published in PubChem BioAssay (NCI).
About 83,000 compounds went through this panel and 20% of them were active in at least one assay; those are over-represented in the sample as a whole.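 Cells were grown in 96-well plates and exposed to the test compound at a single concentration for 48 hours; results are reported as percent growth, with values below 10 considered active.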 Values without a mark were called inactive. The source made the active and inactive calls.

system: HOP-62 NSCLC; experiment: NCI-60 one-dose screen, 48 h (100 = growth as untreated, 0 = no growth, -100 = all killed); details: 10 µM unless noted
Procedure: Growth inhibition of the HOP-62 human Non-Small Cell Lung tumor cell line is measured as a screen for anti-cancer activity. Cells are grown in 96 well plates and exposed to the test compound for 48 hours. Compounds are tested at a single concentration, which is 10^-5 M for most compounds. The reported endpoint is percent growth (GI% or GIPRCNT), where numbers from 0 - 100% represent growth inhibition, and numbers from -100% - 0 represent cell death. For example, a value of 40 represents 60% growth inhibition. A value of 0 means no net growth occurred over the course of the experiment. A value of -40 indicates 40% of cells at the beginning of the experiment died by the end of the experiment. A value of -100 means all cells are dead at the end of the experiment.
NCI-60 Human Tumor Cell Lines Screen was performed using the standard one-dose NCI protocol, which is described in more detail at https://dtp.cancer.gov/discovery_development/nci-60/default.htm.
Compounds with GIPRCNT values below 10 were considered active. Activity score was based on GIPRCNT using the following formula: […]
Score is 0 for GIPRCNT values of 100 or above, 50 for GIPRCNT values of 0, and 100 for GIPRCNT values of -100.

With NC(=Nc1ccccc1)SCCCSC(N)=Nc1ccccc1 as the compound, how does the growth read?
The growth was 96.5%.

CC(C)c1ccc(Cn2ccc3c4c(N)nc(NC5CC5)nc4ccc32)cc1 was tested. Which growth did it give?
Its growth is -74.8% (active).

With Oc1ccc(CCCCCCc2ccc(O)cc2)cc1 as the compound, how does the growth read?
The growth was 80.6%.

For Cc1cc(N=Nc2ccc(-c3ccc(N=Nc4ccc(O)c(C(=O)O)c4)cc3)cc2)c(N)c(N=Nc2ccc(C(=O)O)cc2)c1N, which growth is on record?
The growth was 99.7%.

For CCCCn1c(-c2ccc(F)cc2)nc2cc(OC)c(OC)cc2c1=O, which growth is on record?
The growth was -11.2% (active).

With C[C@]12CCc3nc(Nc4ccc(O)cc4)sc3C1=CC[C@@H]1[C@@H]2CC[C@]2(C)/C(=N/NC(N)=S)CC[C@@H]12 as the compound, how does the growth read?
Its growth is -24.5% (active).

O=C(N=Nc1c(Cl)c(O)c2ccccc2c1O)C(=O)Nc1cccc(C(F)(F)F)c1 was tested. Which growth did it give?
The growth was 47.9%.

For COc1ccc(-n2nc(C(=O)NCC(=O)Nc3nc4cc(OC)ccc4s3)c3ccccc3c2=O)cc1, which growth is on record?
The growth was -78.7% (active).

For COc1ccc(/C=C2\CCCC3=C2N=C2SC(C)=NN2C3c2ccc(OC)c(OC)c2)cc1OC (stereo not given), which growth is on record?
The growth was 23.1%.

How did the growth turn out when Cc1n(Cc2ccc3ccccc3n2)cc[n+]1Cc1ccc2ccccc2c1 was run?
Its growth is 13.3%.

c1ccc2c(Cc3csc4ccccc34)csc2c1 was tested. Which growth did it give?
Its growth is 83.2%.

Which growth does the source give for Cc1ccc(N2C3c4ccccc4N(S(=O)(=O)c4ccc(C)cc4)C2c2ccccc2N3S(=O)(=O)c2ccc(C)cc2)cc1 here?
Its growth is 107%.

Which growth does the source give for COc1cccc(OCC(O)CN2CCN(c3ccccc3)CC2)c1 (stereo not given) here?
Its growth is 103%.

How did the growth turn out when CN=C1C=C/C(=N/N=c2/ccn(O)cc2C)C=C1C was run?
The growth was 97.2%.

CS(=O)(=O)Nc1cc(-c2cc3ncc(C#N)c(Nc4ccc(Oc5ccccc5)c(Cl)c4)c3s2)cnc1Cl was tested. Which growth did it give?
Its growth is 54.8%.

CC1=C(O)C(=O)C(c2c(C)cc(C)c(Br)c2C)=C(O)C1=O was tested. Which growth did it give?
The growth was 69.9%.

With ClCc1cccc(CSc2ncnc3c2ncn3Cc2cccc(CCl)c2)c1 as the compound, how does the growth read?
Its growth is -38.8% (active).

Which growth does the source give for Cc1ccc2cc3c(NC(=O)c4cccnc4)nn(C)c3nc2c1 here?
The growth was 101%.

Which growth does the source give for O=C(CN1CCN(c2ccccc2)CC1)N1CCN(c2nnc(-c3ccc(Cl)cc3)c(-c3ccc(Cl)cc3)n2)CC1 here?
The growth was 66%.

For CN1CCN(Cc2ccc(NC(=O)c3cncc(C#Cc4ncc5ccccn45)c3)cc2C(F)(F)F)CC1, which growth is on record?
Its growth is 16.4%.

With CCCCCCCCCCCCCC(=S)NCCCC[C@H](NC(=O)OCc1ccccc1)C(=O)Nc1ccccc1 as the compound, how does the growth read?
Its growth is 58.4%.

Cn1nc(C(F)(F)F)cc1-c1cc(Cl)c(OCc2ccc(Cl)cc2)c(-c2ccc(Cl)c(C(F)(F)F)c2)c1O was tested. Which growth did it give?
Its growth is -28.6% (active).

For Fc1ccc2nc(-c3ccc(-c4noc(-c5ccc(Cl)cc5)n4)cc3)[nH]c2c1, which growth is on record?
Its growth is 103%.

COc1ccc(Br)c2ccccc12 was tested. Which growth did it give?
The growth was 103%.

How did the growth turn out when COc1cc2cc(C(=O)Nc3ccccc3)c(N)nc2cc1OC was run?
The growth was 47.7%.

For Cc1[nH]n(C(=O)c2ccncc2)c(=O)c1N=Nc1ccc(O)c(C(=O)O)c1, which growth is on record?
Its growth is -3.17% (active).

How did the growth turn out when Cc1c(C)c(C)c([N+](=O)[O-])c([N+](=O)[O-])c1C was run?
The growth was 103%.

With CCCCN(CCCC)CCC(=O)c1ccc(OC)c2ccccc12 as the compound, how does the growth read?
Its growth is 101%.

Which growth does the source give for COc1cc(/C=C/c2ccc3c(Br)cc(Br)c(O)c3n2)ccc1O here?
The growth was 33%.

Which growth does the source give for Cc1ccc(Nc2nc(NCCO)c3ccccc3n2)cc1C here?
Its growth is 20.3%.

With Fc1ccc2c(CN3CCO[C@H](COc4cccc(Cl)c4)C3)c[nH]c2c1 as the compound, how does the growth read?
Its growth is 22%.

With O=[N+]([O-])c1cccc(N=C(Nc2cccc([N+](=O)[O-])c2)c2ccccc2)c1 as the compound, how does the growth read?
Its growth is 89.9%.

How did the growth turn out when COc1ccc(/C(=C\c2cc(OC)c(OC)c(OC)c2)C(=O)Nc2nc3ccc(Cl)cc3s2)cc1 was run?
Its growth is 94.9%.

How did the growth turn out when CSC1=NC(=Nc2c(C)cccc2C)C2(CCC(C(C)(C)C)CC2)N1c1ccc(Cl)cc1 (stereo not given) was run?
Its growth is 42%.

For CCCCCCCCCCCCCCC(C(=O)OCC)C(=O)OCC, which growth is on record?
The growth was 105%.

C[C@@H]1C[C@H](N)C[C@H](c2ccncc2NC(=O)c2ccc(F)c(-c3c(F)cccc3F)n2)C1 was tested. Which growth did it give?
Its growth is 49.1%.

With Oc1ccc(Nc2ncnc3c2sc2ncccc23)cc1 as the compound, how does the growth read?
Its growth is 9.02% (active).

For Cc1c(O)c(=O)n(-c2ccccc2)n1C, which growth is on record?
Its growth is 100%.

How did the growth turn out when CCCc1cc2c(cc1CN(Cc1cc3c(cc1CCC)OCO3)C(=N)OCC)OCO2 was run?
Its growth is 83.7%.

CCCCCCCCCCCCCCCCS(=O)(=O)Nc1cc(C(=O)NN)cc(C(=O)NN)c1 was tested. Which growth did it give?
Its growth is 76.1%.
